# Assay results as given in paper PMC5540273 (PLoS ONE, 2017).
# Values joined by “and” are separate entries in the source; they are usually repeats but may differ in a detail not shown here. Equal entries are not always repeated. Where two headings read alike, the source gives them in different places.
# Columns and labels:
# GRK4 = conditions: concentration: 1 μM, replicates: in singlicate, n = 1
# GRK7 = conditions: concentration: 1 μM, replicates: in singlicate, n = 1
# GSK3A = conditions: concentration: 1 μM, replicates: in singlicate; n = 1
# GSK3B = conditions: n = 1
# HASPIN = test system: T1, HASPIN; conditions: concentration: 1 μM, replicates: in singlicate, n = 1
# T1 construct: gene GSG2
# HCK = conditions: concentration: 1 μM, replicates: in singlicate; n = 1
# HIPK1 = conditions: concentration: 1 μM, replicates: in singlicate, n = 1
# HIPK2 = conditions: concentration: 1 μM, replicates: in singlicate, n = 1
# HIPK3 = conditions: concentration: 1 μM, replicates: in singlicate, n = 1
# HIPK4 = conditions: concentration: 1 μM, replicates: in singlicate, n = 1
# HPK1 = conditions: concentration: 1 μM, replicates: in singlicate, n = 1
# HUNK = conditions: concentration: 1 μM, replicates: in singlicate; n = 1
# ICK = conditions: concentration: 1 μM, replicates: in singlicate, n = 1
# IGF1R = conditions: concentration: 1 μM, replicates: in singlicate, n = 1
# IKK-alpha = test system: T2, IKK-alpha; conditions: concentration: 1 μM, replicates: in singlicate, n = 1
# T2 construct: gene CHUK
# IKK-beta = test system: T3, IKK-beta; conditions: concentration: 1 μM, replicates: in singlicate, n = 1
# T3 construct: gene IKBKB
# IKK-epsilon = test system: T4, IKK-epsilon; conditions: concentration: 1 μM, replicates: in singlicate, n = 1
# T4 construct: gene IKBKE
# INSRR = conditions: concentration: 1 μM, replicates: in singlicate; n = 1
# INSR = conditions: concentration: 1 μM, replicates: in singlicate, n = 1
# IRAK1 = conditions: concentration: 1 μM, replicates: in singlicate, n = 1
# [1] = concentration: 1 μM, replicates: in singlicate
# 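Further: KINOMEscan kinase panel screen.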
structure (smiles),measurement,setting,value
O=C(Nc1n[nH]c2cc(-c3cccc(F)c3)ccc12)C1CC1 [SB-735464],%Inh,GRK4,38%
same,%Inh,GRK7,6%
same,%Inh,GSK3A,43%
same,%Inh,GSK3B; 1 µM,22%
same,%Inh,HASPIN,30%
same,%Inh,HCK,0%
same,%Inh,HIPK1,7%
same,%Inh,HIPK2,22%
same,%Inh,HIPK3,31%
same,%Inh,HIPK4,9%
same,%Inh,HPK1,0%
same,%Inh,HUNK,0%
same,%Inh,ICK,34%
same,%Inh,IGF1R,0%
same,%Inh,IKK-alpha,25%
same,%Inh,IKK-beta,37%
same,%Inh,IKK-epsilon,14%
same,%Inh,INSRR,2%
same,%Inh,INSR,9%
same,%Inh,IRAK1,10%
CCCCCc1nc2c(N)ncnc2n1CCCCC [SKF-97255],%Inh,GRK4,21%
same,%Inh,GRK7,0%
same,%Inh,GSK3A,0%
same,%Inh,GSK3B; [1],34%
same,%Inh,HASPIN,2%
same,%Inh,HCK,26%
same,%Inh,HIPK1,43%
same,%Inh,HIPK2,0%
same,%Inh,HIPK3,13%
same,%Inh,HIPK4,1%
same,%Inh,HPK1,4%
same,%Inh,HUNK,26%
same,%Inh,ICK,0%
same,%Inh,IGF1R,0%
same,%Inh,IKK-alpha,0%
same,%Inh,IKK-beta,0%
same,%Inh,IKK-epsilon,0%
same,%Inh,INSRR,0%
same,%Inh,INSR,0%
same,%Inh,IRAK1,0%
O=C1Cc2cc(Nc3nc(NCc4cccc(S(=O)(=O)C(F)(F)F)c4)ncc3C(F)(F)F)ccc2N1,%Inh,GRK4,8%
same,%Inh,GRK7,0%
same,%Inh,GSK3A,47%
same,%Inh,GSK3B; [1],0%
same,%Inh,HASPIN,8%
same,%Inh,HCK,21%
same,%Inh,HIPK1,0%
same,%Inh,HIPK2,7%
same,%Inh,HIPK3,0%
same,%Inh,HIPK4,0%
same,%Inh,HPK1,0%
same,%Inh,HUNK,8%
same,%Inh,ICK,0%
same,%Inh,IGF1R,0%
same,%Inh,IKK-alpha,20%
same,%Inh,IKK-beta,8%
same,%Inh,IKK-epsilon,0%
same,%Inh,INSRR,0%
same,%Inh,INSR,0%
same,%Inh,IRAK1,14%
CC(C)(C)n1cnc2c(N)ncnc21 [SKF-97359],%Inh,GRK4,5%
same,%Inh,GRK7,0%
same,%Inh,GSK3A,0%
same,%Inh,GSK3B; [1],0%
same,%Inh,HASPIN,65%
same,%Inh,HCK,0%
same,%Inh,HIPK1,13%
same,%Inh,HIPK2,16%
same,%Inh,HIPK3,0%
same,%Inh,HIPK4,0%
same,%Inh,HPK1,33%
same,%Inh,HUNK,19%
same,%Inh,ICK,31%
same,%Inh,IGF1R,0%
same,%Inh,IKK-alpha,0%
same,%Inh,IKK-beta,0%
same,%Inh,IKK-epsilon,0%
same,%Inh,INSRR,0%
same,%Inh,INSR,0%
same,%Inh,IRAK1,0%
COc1ccc(Nc2nccc(N3CCC(NC(=O)Nc4cc(C)ccc4C)C3)n2)cc1 (stereo not drawn) [GSK1379741],%Inh,GRK4,0%
same,%Inh,GRK7,0%
same,%Inh,GSK3A,0%
same,%Inh,GSK3B; [1],18%
same,%Inh,HASPIN,0%
same,%Inh,HCK,0%
same,%Inh,HIPK1,0%
same,%Inh,HIPK2,0%
same,%Inh,HIPK3,16%
same,%Inh,HIPK4,0%
same,%Inh,HPK1,36%
same,%Inh,HUNK,0%
same,%Inh,ICK,13%
same,%Inh,IGF1R,0%
same,%Inh,IKK-alpha,0%
same,%Inh,IKK-beta,21%
same,%Inh,IKK-epsilon,0%
same,%Inh,INSRR,0%
same,%Inh,INSR,0%
same,%Inh,IRAK1,18%
NCCNS(=O)(=O)c1ccc(-c2ccnc3[nH]ccc23)cc1 [GSK977617],%Inh,GRK4; 1 µM,69% and 37%
same,%Inh,GRK7; 1 µM,92.1% and 90.1%
same,%Inh,GSK3A,0%
same,%Inh,"GSK3B; concentration: 1 μM, replicates: in singlicate, 1 µM",0% and 10%
same,%Inh,HASPIN; 1 µM,95.3% and 86%
same,%Inh,HCK,0%
same,%Inh,HIPK1; 1 µM,95.6% and 94.2%
same,%Inh,HIPK2; 1 µM,96% and 89%
same,%Inh,HIPK3; 1 µM,97.4% and 95.9%
same,%Inh,HIPK4; 1 µM,77% and 64%
same,%Inh,HPK1; 1 µM,59% and 44%
same,%Inh,HUNK,0%
same,%Inh,ICK; 1 µM,19% and 2%
same,%Inh,IGF1R; 1 µM,8% and 16%
same,%Inh,IKK-alpha; 1 µM,97.7% and 94.3%
same,%Inh,IKK-beta; 1 µM,99.4%
same,%Inh,IKK-epsilon; 1 µM,29% and 32%
same,%Inh,INSRR,2%
same,%Inh,INSR; 1 µM,18% and 4%
same,%Inh,IRAK1; 1 µM,81% and 65%
COc1ccc(COc2cc(-n3cnc4ccccc43)sc2C(N)=O)cc1 [GSK1024304],%Inh,GRK4,1%
same,%Inh,GRK7,0%
same,%Inh,GSK3A,14%
same,%Inh,GSK3B; [1],0%
same,%Inh,HASPIN,0%
same,%Inh,HCK,0%
same,%Inh,HIPK1,18%
same,%Inh,HIPK2,18%
same,%Inh,HIPK3,21%
same,%Inh,HIPK4,8%
same,%Inh,HPK1,45%
same,%Inh,HUNK,14%
same,%Inh,ICK,0%
same,%Inh,IGF1R,8%
same,%Inh,IKK-alpha,0%
same,%Inh,IKK-beta,17%
same,%Inh,IKK-epsilon,0%
same,%Inh,INSRR,0%
same,%Inh,INSR,13%
same,%Inh,IRAK1,0%
Cl.Oc1cccc(Nc2ccnc3cc(-c4ccncc4)ccc23)c1 [GW494601],%Inh,GRK4,0%
same,%Inh,GRK7,0%
same,%Inh,GSK3A,23%
same,%Inh,GSK3B; [1],0%
same,%Inh,HASPIN,55%
same,%Inh,HCK,97.7%
same,%Inh,HIPK1,0%
same,%Inh,HIPK2,0%
same,%Inh,HIPK3,0%
same,%Inh,HIPK4,0%
same,%Inh,HPK1,37%
same,%Inh,HUNK,11%
same,%Inh,ICK,0%
same,%Inh,IGF1R,13%
same,%Inh,IKK-alpha,23%
same,%Inh,IKK-beta,0%
same,%Inh,IKK-epsilon,20%
same,%Inh,INSRR,0%
same,%Inh,INSR,0%
same,%Inh,IRAK1,22%
CN(C1=C(c2ccccc2)C(=O)NC1=O)c1ccccc1 [SB-334860],%Inh,GRK4,0%
same,%Inh,GRK7,0%
same,%Inh,GSK3A,13%
same,%Inh,GSK3B; 1 µM,0%
same,%Inh,HASPIN,0%
same,%Inh,HCK,0%
same,%Inh,HIPK1,3%
same,%Inh,HIPK2,0%
same,%Inh,HIPK3,15%
same,%Inh,HIPK4,2%
same,%Inh,HPK1,0%
same,%Inh,HUNK,0%
same,%Inh,ICK,13%
same,%Inh,IGF1R,12%
same,%Inh,IKK-alpha,0%
same,%Inh,IKK-beta,0%
same,%Inh,IKK-epsilon,27%
same,%Inh,INSRR,0%
same,%Inh,INSR,5%
same,%Inh,IRAK1,0%
